The source of these data is PubChem BioAssay (NCATS).

Results filed as inconclusive are left out. Values without a mark were called inactive. Activity calls are given as the source filed them. Calls follow the shape of the dose curve; as a rule, active = well fitted curve in either direction with a large enough effect (not every such curve was filed as active); inconclusive = small, poorly fitted or top-dose-only effect, or another doubt; inactive = flat fitted curve, though single readings scatter.
% is scaled to controls: 0 for no effect and ±100 for the full control effect.

The experiment in a line: NFAT Signaling Pathway (AID 444).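 Also: carbachol stimulus at about its EC50 of 1 µM final.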 The settings on record: Jurkat NFAT-bla M1, carbachol, beta-lactamase ratio, 5 h; at 7.69 µM (top of the series) unless noted. An outline of the steps:
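Jurkat cells with NFAT-driven β-lactamase reporter and co-expressed M1 receptor, stimulated with carbachol (final 1 uM, ~EC50), compound titration, 5 h at 37 °C. CCF4 loaded 1 h at RT; 460/530 nm ratio gave %activity and AC50.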
For the molecule `COc1ccc2c(c1)[C@]13CCCC[C@@H]1[C@H](C2)NCC3`, the activity change, negative = inhibition was 4.42% [at 38 µM].
Regarding `O=C(C[C@H](c1ccccc1)c1c(O)c2ccccc2oc1=O)c1ccccc1`, the activity change, negative = inhibition was 11.4%.
To `COc1ccc(C[C@@H]2NC[C@H](O)[C@@H]2OC(C)=O)cc1` belongs -130% [at 17.2 µM] (active); to `CO[C@@H]1CC=C2CCN3CCC4=C(CC(=O)OC4)[C@]23C1`, -0.774% [at 38 µM]; to `CCNC(=O)[C@@H]1O[C@@H](n2cnc3c(N)ncnc32)[C@@H](O)[C@H]1O`, -9.11% [at 38 µM].
To `C[C@]12CC[C@@H]3[C@H](CCC4=CC(=O)CC[C@]43C)[C@]1(O)CC[C@@]2(O)C(=O)CO` belongs 5.17%; to `CC(C)N[C@@H](C)Cc1ccc(I)cc1`, -29.8% [at 38 µM].
To `O=S(=O)(NCCO)c1cc[c]([Sb](=[O])([OH])[OH])cc1` belongs 16.2%.
Consider `NC(=O)CN1C[C@@H](O)CC1=O`, for which the activity change, negative = inhibition is 17.8% [at 38 µM].
Take `CCSCC[C@H](N)C(=O)O`: the activity change, negative = inhibition was 3.15%.
To `O=C(O)C[O][Sb][O]CC(=O)O` belongs 6.08%; to `Nc1c(C(=O)Nc2ccc([As](=O)(O)O)cc2)cnc2nnnn12`, 25.5%; to `C[Se]C[C@@H](N)C(=O)O`, 5.06% [at 38 µM].
Consider `CN(C)[C@@H]1C(=O)C(C(N)=O)=C(O)[C@]2(O)C(=O)C3=C(O)c4c(O)cccc4[C@](C)(O)[C@H]3C[C@@H]12`, for which the activity change, negative = inhibition was 15.2%.
To `CN(C)CCCNc1c2c(nc3ccc(Cl)cc13)CCCC2` belongs -26.1%.
